HEK293 cAMP cs: counter-screen for TSHR agonists: cAMP increase in parental HEK293. Potency, µM (top dose mostly 57.1 µM), for inactives: at the top dose activation, usual class: activators. 73,000 tested, 2.5% active. parental HEK293 CNG cAMP sensor, membrane potential fluorescence. AID 938; also: potency is read from the fitted curve at half-maximal effect; % of control where 0% means no effect; nearly all actives have a fitted effect of over 55% in size
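Counterscreen for endogenous-receptor signalling: CNG-channel HEK 293 cells report cAMP rise by membrane depolarization. After 60 min dye equilibration with 100 uM RO 20-1724, compounds incubated 30 min before bottom-read fluorescence at 590 nm.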
TSHR agonist: TSH receptor (human) agonism | P16473 | HEK293-CNG-TSHR cells (CNG channel as cAMP sensor), membrane potential dye, cAMP | Potency, µM (top dose mostly 57.1 µM), without a hit: top-dose activation, hits mostly activators | 73,000 tested, 0.48% active | AID 926; active = well fitted activation curve with a large enough effect in the main read-out, with a control signal flat, not every such curve was filed as active; inconclusive = small, poorly fitted or top-dose-only effect, or a change in a side signal; inactive = no such curve, though single readings can be large or run the other way; % of control where 0% means no effect;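 also: the control signal comes from parental cells without the receptor; potency is read from the fitted curve at half-maximal effect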
Target sequence (P16473 whole entry, looked up): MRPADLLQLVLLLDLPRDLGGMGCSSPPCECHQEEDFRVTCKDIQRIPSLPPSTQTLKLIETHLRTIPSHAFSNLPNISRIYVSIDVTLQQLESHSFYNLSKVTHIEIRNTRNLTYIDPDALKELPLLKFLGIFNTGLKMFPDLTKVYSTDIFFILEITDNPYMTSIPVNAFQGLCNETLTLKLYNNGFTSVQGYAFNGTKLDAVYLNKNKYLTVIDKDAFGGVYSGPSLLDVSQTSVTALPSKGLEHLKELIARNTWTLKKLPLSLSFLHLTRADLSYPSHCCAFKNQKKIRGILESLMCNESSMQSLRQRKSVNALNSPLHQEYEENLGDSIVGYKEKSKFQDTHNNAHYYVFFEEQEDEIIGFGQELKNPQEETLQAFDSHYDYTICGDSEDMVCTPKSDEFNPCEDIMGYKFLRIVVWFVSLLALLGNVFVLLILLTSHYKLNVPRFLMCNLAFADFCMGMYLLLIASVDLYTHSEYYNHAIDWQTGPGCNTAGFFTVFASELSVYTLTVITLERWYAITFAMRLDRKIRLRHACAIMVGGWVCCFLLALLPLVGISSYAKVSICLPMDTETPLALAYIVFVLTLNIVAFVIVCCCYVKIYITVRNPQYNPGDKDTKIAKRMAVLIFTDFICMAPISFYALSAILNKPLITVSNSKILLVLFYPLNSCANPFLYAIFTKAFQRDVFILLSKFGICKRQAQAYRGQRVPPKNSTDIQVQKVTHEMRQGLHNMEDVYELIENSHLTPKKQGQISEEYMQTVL
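cAMP rise detected as CNG-channel membrane depolarization by fluorescent dye (emission 590 nm), 30 min after compound, following 60 min dye loading containing 100 uM RO 20-1724 at room temperature. Cells: TSHR/CNG HEK 293, with parental CNG HEK 293 as control.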
p53ts 39C kill: p53ts cell cytotoxicity, nonpermissive temperature. H1299-p53A138V viability at 39C, ATP luminescence, 24 h. Potency, µM (doses to about 46.1 µM), for the others: top-dose activity change, negative = cell killing, usual class: cytotoxic. 130,000 tested, 1.5% active; also: potency is read from the fitted curve at half-maximal effect; % is scaled to controls: 0 for no effect and ±100 for the full control effect; nearly all actives have a fitted effect of over 55% in size
IkB signaling: suppresses IkB signaling in ABC-DLBCL reporter cells. ABC-DLBCL IkBa-CBG/CBR dual luciferase ratio, 4 h; response scale: scaled: untreated 0%, proteasome inhibitor 100%. Potency, µM (doses to about 57.1 µM), inactives show top-dose IkBa stabilization activation. 110,000 tested, 0.04% active. AID 445; active = well fitted curve in the direction sought with a large enough effect in the signal ratio, not every such curve was filed as active; inconclusive = small, poorly fitted or top-dose-only effect, or a change in a side signal; the % refers to the signal ratio;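 also: potency is read from the fitted curve at half-maximal effect; the direction sought is a rising ratio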
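In this assay, an IκBα–CBG68 fusion accumulates when IKK-driven degradation is blocked; native CBR normalizes for cell number. OCI-Ly3 cells were treated 4 h with compound and doxycycline, then green and red light read after Chroma-Glo addition.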
p53ts 32C tox: p53ts cell cytotoxicity, permissive temperature; H1299-p53A138V at 32C, ATP luminescence viability, 24 h; Potency, µM (top dose mostly 46.1 µM), for inactives: at the top dose activity change, negative = cytotoxicity, most hits filed as cytotoxic; 130,000 tested, 0.93% active; AID 924;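 also: potency is read from the fitted curve at half-maximal effect; 0% = DMSO and -100% = full killing by reference compound; nearly all actives have a fitted effect of over 55% in size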
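ATP-content luminescence (ATPlite) read-out after 24 h compound exposure at 32C in H1299-p53A138V cells (600/well). Tested up to 46 uM. Normalized to DMSO (0%) and 100 uM tamoxifen (100% killing); Hill-fit AC50.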
Peg3 imprint: inducers of genomic imprint erasure in mouse ES cells. mouse ES Peg3-LacZ reporter, beta-gal luminescence, 40 h. Potency, µM (highest dose often 60.7 µM), inactives show top-dose activity change, positive = activation, hits mostly activators. 110,000 tested, 0.02% active. AID 1948; also: potency is read from the fitted curve at half-maximal effect
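Imprint erasure is scored as LacZ activity from the silenced maternal Peg3 allele in feeder-free female ES cells cultured 40 h with LIF. Luminescence is normalized to in-plate negative controls and fitted to the Hill equation.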
HEK293 cAMP cnt: TSHR-independent cAMP elevation, counter-screen; shares compounds with TSHR agonist; parental HEK293 CNG biosensor, cAMP membrane potential fluorescence; activity change, negative = inhibition, % at 32.9 µM; 150 tested, under 10 active; AID 953
Starred values were filed as active, the others as inactive; ? = inconclusive; nt = not tested or not shown; [ ] = another dose, or the depositor's remark. Most compounds without a hit are left out; they make up all but 3.1% or so of the library. Unless noted, calls follow the shape of the dose curve; as a rule, active = well fitted curve in the direction sought with a large enough effect; inconclusive = small, poorly fitted or top-dose-only effect, or another doubt; inactive = no such curve, though single readings can be large; an effect the other way counts as inactive or inconclusive.

SMILES	HEK293 cAMP cs	TSHR agonist	p53ts 39C kill	IkB signaling	p53ts 32C tox	Peg3 imprint	HEK293 cAMP cnt
CSc1nc(NC(C)(C)C)nc(Oc2ccc(=O)[nH]n2)n1	0%	25µM*	7%	0%	4%	-1%	-3
Cc1ccccc1OCc1nnc(SCc2cc(=O)c3cccc(F)c3[nH]2)n1C	nt	nt	2%	?	-8%	-2%[10.9 µM]	nt
CCOc1cc(C(=O)N2CCN(c3ccccc3)CC2)cc(OCC)c1OCC	?	?	10%	-1%	-9%	-11%	nt
O=C(C1COc2ccccc2O1)N1CCCC1 (stereo not drawn)	-2%	-1%	-5%	0%	11%	-8%	-2[25.6 µM]
CC(=O)c1ccc(NC(=O)c2cc(-c3ccc4c(c3)OCO4)on2)cc1	nt	nt	20%	4%	8%	7%[10.9 µM]	nt
Cc1cccc(C(=O)Nc2cccc(C(=O)OCc3cc(=O)n4nc(C(C)C)sc4n3)c2)c1	nt	nt	-12%	?	1%	-6%[10.9 µM]	nt
Cc1nc2ccccn2c1-c1nnco1	1%	0%	2%	0%	5%	-5%	nt
COC(=O)c1ccc(C(NC(=O)OCc2ccccc2)/C(=C/[C@@H](C)C(=O)N(C)Cc2cccnc2)c2cccnc2)cc1 (stereo partly drawn)	-6%	6%	0%	nt	0%	-8%	nt
CN(C)C(=O)c1ccc(-c2nc(Nc3ccncc3)c3ccccc3n2)cc1	-11%	3%	?	-9%[11.4 µM]	?	-7%	nt
CCOC(=O)CCc1c(C)nc2c(c(C)nn2C(C)(C)C)c1C	21%	25µM*	-2%	4%	7%	-18%	13
N=c1c(C(=O)NCc2ccc(F)cc2)cc2c(=O)n3ccccc3nc2n1Cc1ccco1	0%	-42%	9%	3%	-12%	-6%	-69[25.6 µM]
O=C1CC(c2ccco2)CC2=C1C(c1ccccc1)n1nc(C(F)(F)F)nc1N2 (stereo not drawn)	10%	0.63µM*	26%	?	13%	-11%	-7
COc1cccc(C2CC(c3ccccc3C)n3nc(N)nc3N2)c1 (stereo not drawn)	7%	0%	13%	0%	2%	-10%	nt
COc1ccc(-c2cc3ccc(O)c(CN4CCC(C)CC4)c3oc2=O)cc1	nt	nt	12%	-2%	6%	12%[10.9 µM]	nt
Cc1ccccc1-c1nc(CN2CCC(C(=O)N3CCN(c4ccccn4)CC3)CC2)c(C)o1	24%	11%	-6%	?	-10%	-14%	17[25.6 µM]
COc1ccc(C2Nc3ccccc3C(=O)N2Cc2ccco2)cc1COc1ccc(NC(C)=O)cc1 (stereo not drawn)	18%	0.63µM*	-16%	18%	-11%	-30%	22
COc1ccccc1CCn1c(=O)c(-c2ccc(F)c(F)c2)nc2cncnc21	?	?	-14%	0%[11.4 µM]	-6%	-5%	nt
CCN(CCO)CCCC(C)Nc1ccnc2cc(Cl)ccc12 (stereo not drawn)	nt	nt	1%	nt	-6%	-8%	nt
Cc1ccc(CSc2ncc(Cl)c(C(=O)Nc3nc4ccc(C)cc4s3)n2)cc1	nt	nt	-14%	?	-2%	-11%[10.9 µM]	nt
COC(=O)C1=C(C)NC(=O)NC1c1cn(-c2ccccc2)nc1-c1cccs1 (stereo not drawn)	13%	25µM*	35%	?	28%	-5%	5
Cc1oc2c(CN3CCOCC3)c(O)ccc2c(=O)c1-c1ccccc1	10%	11%	7%	0%	-5%	-9%	-37[25.6 µM]
O=C(O)[C@H]1[C@H](C(=O)O)[C@H](C(=O)O)C[C@@H]1C(=O)O	0%[11.4 µM]	1%[11.4 µM]	-2%[9.22 µM]	0%[11.4 µM]	7%[9.22 µM]	-7%[10.9 µM]	nt
O=C(Nc1cccc(F)c1)N1CCC2(CC1)CCN(C(=O)c1cc(C(F)(F)F)cc(C(F)(F)F)c1)CC2	9%	24%	-2%	3%[11.4 µM]	-7%	nt	nt
Cc1oc(-c2cccc(Cl)c2)nc1CN1CCCC(C(=O)NC(C)c2ccc3c(c2)OCCO3)C1 (stereo not drawn)	9%	5%	1%	?	48%	-20%	9[25.6 µM]
Brc1ccc(Oc2nnnn2-c2ccccc2)cc1	21%	25µM*	-15%	0%	-2%	-15%	20
SMILES	HEK293 cAMP cs	TSHR agonist	p53ts 39C kill	IkB signaling	p53ts 32C tox	Peg3 imprint	HEK293 cAMP cnt
Cc1cc(SCNC(=O)c2ccccc2)ncn1	17%	4%	-17%	2%	-10%	9%	-3[25.6 µM]
Cc1ccc(-n2nc(C(=O)Nc3ccc(F)cc3Cl)c(=O)n(C)c2=O)cc1	nt	nt	5%	0%	-7%	-5%[10.9 µM]	nt
O=C(CN(Cc1ccccc1Cl)C(=O)Cn1nnc(-c2cccs2)n1)NCC1CCCO1 (stereo not drawn)	12%	6.3µM*	3%	-1%	10%	-9%	9
COc1cc2c(N3CCOCC3)cc(O)c(CC(=O)Nc3ccccc3)c2cc1OC	25%	32µM*	6%	2%	6%	-3%	-11
CC(=O)N1CCCc2cc(S(=O)(=O)N(CC(C)C)CC(C)C)ccc21	14%	13µM*	2%	3%	-13%	-11%	14
Cc1ccc(C(C)C)c(OCC(=O)Nc2ccc(N3CCN(S(C)(=O)=O)CC3)cc2)c1	5%	-38%	-7%	2%	0%	4%	-30[25.6 µM]
Cc1ccc(Nc2c(-c3ccc(N4CCOCC4)cc3)nc3ncccn23)cc1	nt	nt	-19%	-2%	2%	?	nt
CCc1ccc(NC(=O)c2sc3nc(C)c(Cl)c(C)c3c2NC(=O)c2ccccc2OC)cc1	nt	nt	8%	-2%	-2%	-5%[10.9 µM]	nt
COc1ccc(CNc2nc(-c3cccc(C#N)c3)nc3ccccc23)c(OC)c1	?	?	-15%	1%[11.4 µM]	3%	-27%	nt
Cn1cccc1Cc1nnc(SCC(N)=O)n1CCc1ccccc1	3%	4%	-14%	-1%	-3%	3%	3[25.6 µM]
CCOC(=O)c1cc(-c2ccc(C)cc2)n(CC(=O)NC2CCCCCC2)c1C	nt	nt	-18%	1%	7%	-10%[10.9 µM]	nt
CCCS(=O)(=O)N1CCN(C(=O)c2ccc(-c3ccccc3)cc2)CC1	17%[11.4 µM]	nt	10%	3%	1%	-12%	17
CCOC(=O)OCC1OC(C#Cc2ccc(C)cc2C)C=CC1OC(=O)OCC (stereo not drawn)	2%[11.4 µM]	-1%[11.4 µM]	-10%[9.22 µM]	nt	2%[9.22 µM]	nt	nt
CCOc1cc(C(=O)N(C)c2ccccc2)cc(OCC)c1OCC	15%	25µM*	13%	1%	10%	-7%	9
CC(C)C[C@H](NC(=O)[C@@H](O)[C@@H](N)Cc1ccccc1)C(=O)O	?	?	7%	15%	-2%	nt	nt
CCSCCOC(=O)C1=C(C)N(C)C(=O)NC1c1cc(OC)ccc1OC (stereo not drawn)	13%	25µM*	2%	-3%	-7%	-19%	8
